Consider 18 compounds from PubChem BioAssay (EPA / NIEHS).

Structures are written as SMILES. The source made the active and inactive calls. How the source made its calls: active means hit-call score of the fitted dose curve at least 0.9, where 1 is the maximum; inactive means score below 0.9.

As a reminder, the AC50 is the midpoint of the concentration-response curve, whichever way the signal moves.

Read-out in the first assay: Transforming growth factor beta 1 (TGFb1), TGFB1 (gene 7040)
Briefly: BSK_BE3C_TGFb1: BioMAP Diversity Plus: BE3C Assay for Transforming growth factor beta 1 (TGFb1) Biomarker Activity (AID 2283036). As to conditions: primary human bronchial epithelial cells; actives raise or lower the signal. In short, it runs like this: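 Human primary bronchial epithelial cells (BE3C system) were dosed with chemical and TGF-b1 levels measured by ELISA at 24 h. Activity was fitted bidirectionally relative to DMSO negative control as baseline.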
`O=C(O)c1cc(N=Nc2ccc(S(=O)(=O)Nc3ccccn3)cc2)ccc1O`: the outcome was inactive.
For `CCCCCCCCO`, the outcome was inactive.
With `CN(C)c1ccc(Cc2ccc(N(C)C)cc2)cc1`, the result was inactive.
On to `C[C@](N)(Cc1ccc(O)c(O)c1)C(=O)O`, for which the outcome was inactive.
Turning to `CCOCCOCCOCCO`, the outcome was inactive.
On to `CC[C@H]1CC[C@H](NCc2cc3c(cc2OC)[C@H]2C[C@H]2C(=O)N3C)[C@H](c2ccccc2)N1`, for which the outcome was inactive.
Still for that read-out and setting: the entry for `Nc1ccc(Nc2ccccc2)cc1` is “inactive”.
On to `On1ccccc1=S`, for which the AC50 was 5.47 µM (active).
Consider `CCOC(=O)CC(CC(=O)OCC)(OC(C)=O)C(=O)OCC`, for which the outcome was inactive.
As for `O=C(O)c1cccc(Oc2ccccc2)c1`, the result was inactive.
With `Cn1cnc([N+](=O)[O-])c1Sc1ncnc2nc[nH]c12`, the result was inactive.

Read-out in a further assay: Plasminogen activator inhibitor-1 (PAI1), SERPINE1 (gene 5054)
Briefly: BSK_BE3C_PAI1: BioMAP Diversity Plus: BE3C Assay for Plasminogen activator inhibitor-1 (PAI1) Biomarker Activity (AID 2283037). As to conditions: primary human bronchial epithelial cells; actives raise or lower the signal. The method, boiled down: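 Human primary bronchial epithelial cells were exposed to chemical for 24 h, then PAI-1 was quantified by ELISA. Activity was fitted bidirectionally relative to the DMSO negative control baseline.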
Turning to `Clc1nc(Cl)c(Cl)c(Cl)c1Cl`, the outcome was inactive.
For `CC[C@H]1OC(=O)[C@H](C)[C@@H](O[C@H]2C[C@@](C)(OC)[C@@H](O)[C@H](C)O2)[C@H](C)[C@@H](O[C@@H]2O[C@H](C)C[C@H](N(C)C)[C@H]2O)[C@](C)(O)C[C@@H](C)C(=O)[C@H](C)[C@@H](O)[C@]1(C)O`, the result was inactive.
For the compound `CCOc1cccc(-n2cc(C(=O)N3CCN(c4cc(C(=O)O)c5ccccc5c4)CC3)nc2-c2ccc(C)cc2)c1`, the AC50 was 19.2 µM (active).
Turning to `CC(C)CCCCCCOC(=O)c1ccc(C(=O)OCCCCCCC(C)C)c(C(=O)OCCCCCCC(C)C)c1`, the result was inactive.
With `Cc1[nH]cnc1C[C@H]1CCc2c(C)c3ccccc3n2C1=O`, the outcome was inactive.
Same read-out and setting: the entry for `Oc1ccc2c(c1)-c1ccccc1C2` is “inactive”.
Regarding `CCCN(C1CCN(C(=O)C2CCNCC2)CC1)[C@@H]1CCc2ccc(OC)cc2C1`, the outcome was inactive.
